The supplement of paper PMC12669032

Legend:
Assay in all cases: growth AUC relative to DMSO control (median of replicates) (fraction); higher = more growth (less inhibition), active = hit call of the paper
Conditions in all cases: 20 µM; 24 h;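 active = AUC reduced over 20% with Padj below 0.05 in at least 2 of 3 replicates; inactive = otherwise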
Akkermansia muciniphila = tested on: Akkermansia muciniphila
Summary of the method: (§1)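 OD600 was recorded every hour for 24 h in anaerobic monocultures of gut bacteria kept at 37 °C in mGAM, seeded at OD600 0.05 and given 20 µM compound in 1% DMSO. The area under each growth curve was scaled to the plate median of solvent-only wells, or to row and column medians for the industrial chemical plate. Before this step, the minimum OD was set to 0. Reported values are medians of three biological replicates run on separate days.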

Bacteroides caccae = tested on: Bacteroides caccae
Summary of the method: as §1

Bacteroides clarus = tested on: Bacteroides clarus
Summary of the method: as §1

Bacteroides dorei = tested on: Bacteroides dorei
Summary of the method: as §1

Bacteroides stercoris = tested on: Bacteroides stercoris
Summary of the method: as §1

[1] = tested on: Bacteroides thetaiotaomicron
Summary of the method: as §1

Bacteroides uniformis = tested on: Bacteroides uniformis
Summary of the method: as §1

[2] = tested on: Bifidobacterium longum subsp. longum
Summary of the method: as §1

Clostridium difficile = tested on: Clostridium difficile
Summary of the method: as §1

Collinsella aerofaciens = tested on: Collinsella aerofaciens
Summary of the method: as §1

Coprococcus comes = tested on: Coprococcus comes
Summary of the method: as §1

Escherichia coli ED1a = tested on: Escherichia coli ED1a
Summary of the method: as §1

Escherichia coli IAI1 = tested on: Escherichia coli IAI1
Summary of the method: as §1

Eubacterium rectale = tested on: Eubacterium rectale
Summary of the method: as §1

[3] = tested on: Fusobacterium nucleatum subsp. animalis
Summary of the method: as §1

Lactobacillus gasseri = tested on: Lactobacillus gasseri
Summary of the method: as §1

Lactobacillus paracasei = tested on: Lactobacillus paracasei
Summary of the method: as §1

Odoribacter splanchnicus = tested on: Odoribacter splanchnicus
Summary of the method: as §1

[4] = tested on: Parabacteroides distasonis
Summary of the method: as §1

Parabacteroides merdae = tested on: Parabacteroides merdae
Summary of the method: as §1

Measured: growth AUC

CC1(C)C(C=C(Cl)Cl)C1C(=O)OC(C#N)c1cccc(Oc2ccccc2)c1 (mixture of isomers)
inactive: Akkermansia muciniphila 1.14 | Bacteroides caccae 0.963 | Bacteroides clarus 1 | Bacteroides dorei 0.996 | Bacteroides stercoris 1.11 | [1] 0.981 | Bacteroides uniformis 1.01 | [2] 0.984 | Clostridium difficile 1.04 | Collinsella aerofaciens 0.966 | Coprococcus comes 1 | Escherichia coli ED1a 1.01 | Escherichia coli IAI1 0.987 | Eubacterium rectale 1.02 | [3] 1.04 | Lactobacillus gasseri 0.865 | Lactobacillus paracasei 1.02 | Odoribacter splanchnicus 1.03 | [4] 0.982 | Parabacteroides merdae 0.984

OC[C@@H](O)[C@H]1O[C@@H]2O[C@H](C(Cl)(Cl)Cl)O[C@@H]2[C@H]1O (mixture of isomers)
inactive: Akkermansia muciniphila 0.979 | Bacteroides caccae 1.02 | Bacteroides clarus 0.978 | Bacteroides dorei 1.04 | Bacteroides stercoris 0.952 | [1] 1.01 | Bacteroides uniformis 1.04 | [2] 0.969 | Clostridium difficile 1.03 | Collinsella aerofaciens 0.975 | Coprococcus comes 0.988 | Escherichia coli ED1a 0.99 | Escherichia coli IAI1 0.986 | Eubacterium rectale 1.05 | [3] 0.83 | Lactobacillus gasseri 1.03 | Lactobacillus paracasei 0.943 | Odoribacter splanchnicus 1.06 | [4] 0.903 | Parabacteroides merdae 0.999

CCOC(=O)C(Cl)Cc1cc(-n2nc(C)n(C(F)F)c2=O)c(F)cc1Cl (stereo not given)
inactive: Akkermansia muciniphila 0.963 | Bacteroides caccae 0.991 | Bacteroides clarus 0.927 | Bacteroides dorei 0.967 | Bacteroides stercoris 0.996 | [1] 0.926 | Bacteroides uniformis 0.936 | [2] 1.02 | Clostridium difficile 0.981 | Collinsella aerofaciens 0.972 | Coprococcus comes 0.963 | Escherichia coli ED1a 0.986 | Escherichia coli IAI1 0.941 | Eubacterium rectale 0.794 | [3] 0.987 | Lactobacillus gasseri 1.01 | Lactobacillus paracasei 0.966 | Odoribacter splanchnicus 0.988 | [4] 0.963 | Parabacteroides merdae 0.925

CCNc1nc(Cl)nc(NC(C)(C)C)n1
inactive: Akkermansia muciniphila 1.01 | Bacteroides caccae 0.987 | Bacteroides clarus 0.977 | Bacteroides dorei 0.978 | Bacteroides stercoris 0.996 | [1] 0.967 | Bacteroides uniformis 1 | [2] 1.01 | Clostridium difficile 0.977 | Collinsella aerofaciens 0.971 | Coprococcus comes 0.995 | Escherichia coli ED1a 0.977 | Escherichia coli IAI1 1.01 | Eubacterium rectale 1.07 | [3] 0.975 | Lactobacillus gasseri 0.947 | Lactobacillus paracasei 1.03 | Odoribacter splanchnicus 1.01 | [4] 0.992 | Parabacteroides merdae 0.979

COCc1cnc(C2=NC(C)(C(C)C)C(=O)N2)c(C(=O)O)c1 (stereo not given)
inactive: Akkermansia muciniphila 1.12 | Bacteroides caccae 0.971 | Bacteroides clarus 1.03 | Bacteroides dorei 0.918 | Bacteroides stercoris 1 | [1] 0.999 | Bacteroides uniformis 1.01 | [2] 1.22 | Clostridium difficile 0.973 | Collinsella aerofaciens 0.998 | Coprococcus comes 0.971 | Escherichia coli ED1a 1 | Escherichia coli IAI1 0.982 | Eubacterium rectale 1.09 | [3] 1.05 | Lactobacillus gasseri 0.91 | Lactobacillus paracasei 0.934 | Odoribacter splanchnicus 1.05 | [4] 1.03 | Parabacteroides merdae 0.987

CCCCN(CCCC)N=O
inactive: Akkermansia muciniphila 0.985 | Bacteroides caccae 1.01 | Bacteroides clarus 1.02 | Bacteroides dorei 1.01 | Bacteroides stercoris 1 | [1] 1 | Bacteroides uniformis 1 | [2] 1.01 | Clostridium difficile 1.01 | Collinsella aerofaciens 1.03 | Coprococcus comes 0.982 | Escherichia coli ED1a 0.995 | Escherichia coli IAI1 1 | Eubacterium rectale 1.02 | [3] 1.02 | Lactobacillus gasseri 1.11 | Lactobacillus paracasei 1.02 | Odoribacter splanchnicus 1 | [4] 1.16 | Parabacteroides merdae 1.01

CCOP(=S)(OCC)Oc1ccc(Cl)cc1Cl
inactive: Akkermansia muciniphila 0.962 | Bacteroides caccae 1.03 | Bacteroides clarus 0.963 | Bacteroides dorei 1.02 | Bacteroides stercoris 1.04 | [1] 0.979 | Bacteroides uniformis 0.987 | [2] 1.04 | Clostridium difficile 1.02 | Collinsella aerofaciens 1.04 | Coprococcus comes 1.03 | Escherichia coli ED1a 1.01 | Escherichia coli IAI1 1.02 | Eubacterium rectale 0.953 | [3] 1.03 | Lactobacillus gasseri 1 | Lactobacillus paracasei 1.07 | Odoribacter splanchnicus 1.02 | [4] 1.05 | Parabacteroides merdae 0.997

COP(=S)(OC)Oc1ccc(Sc2ccc(OP(=S)(OC)OC)cc2)cc1
inactive: Akkermansia muciniphila 0.994 | Bacteroides caccae 0.986 | Bacteroides clarus 1.04 | Bacteroides dorei 0.979 | Bacteroides stercoris 1.08 | [1] 1.04 | Bacteroides uniformis 0.968 | [2] 0.94 | Clostridium difficile 0.996 | Collinsella aerofaciens 0.992 | Coprococcus comes 1.03 | Escherichia coli ED1a 1.05 | Escherichia coli IAI1 1.01 | Eubacterium rectale 1.01 | [3] 1.09 | Lactobacillus gasseri 1.03 | Lactobacillus paracasei 0.973 | Odoribacter splanchnicus 1.13 | [4] 1.01 | Parabacteroides merdae 1.05

Oc1ccc(Cc2ccc(O)cc2)cc1
inactive: Akkermansia muciniphila 0.954 | Bacteroides caccae 0.992 | Bacteroides clarus 1.03 | Bacteroides dorei 0.998 | Bacteroides stercoris 1.05 | [1] 1.02 | Bacteroides uniformis 1.01 | [2] 0.975 | Clostridium difficile 1.02 | Collinsella aerofaciens 1.01 | Coprococcus comes 0.968 | Escherichia coli ED1a 1.03 | Escherichia coli IAI1 0.979 | Eubacterium rectale 1.09 | [3] 0.987 | Lactobacillus gasseri 1.04 | Lactobacillus paracasei 0.962 | Odoribacter splanchnicus 0.942 | [4] 0.89 | Parabacteroides merdae 0.994

CCN(CC)C(=O)C(C)Oc1cccc2ccccc12 (stereo not given)
inactive: Akkermansia muciniphila 0.935 | Bacteroides caccae 0.996 | Bacteroides clarus 0.976 | Bacteroides dorei 0.981 | Bacteroides stercoris 1.05 | [1] 0.984 | Bacteroides uniformis 0.958 | [2] 0.989 | Clostridium difficile 0.965 | Collinsella aerofaciens 0.999 | Coprococcus comes 1.01 | Escherichia coli ED1a 0.979 | Escherichia coli IAI1 1.01 | Eubacterium rectale 0.983 | [3] 1.02 | Lactobacillus gasseri 1.03 | Lactobacillus paracasei 0.977 | Odoribacter splanchnicus 0.96 | [4] 0.997 | Parabacteroides merdae 1.02

CNC(=O)ON=C(CS(C)=O)C(C)(C)C (stereo not given)
inactive: Akkermansia muciniphila 1.08 | Bacteroides caccae 1.02 | Bacteroides clarus 0.997 | Bacteroides dorei 1.01 | Bacteroides stercoris 0.97 | [1] 1.02 | Bacteroides uniformis 1.01 | [2] 0.955 | Clostridium difficile 1.02 | Collinsella aerofaciens 1 | Coprococcus comes 1 | Escherichia coli ED1a 1.02 | Escherichia coli IAI1 0.998 | Eubacterium rectale 1.14 | [3] 1.01 | Lactobacillus gasseri 1.06 | Lactobacillus paracasei 0.999 | Odoribacter splanchnicus 1.02 | [4] 1.03 | Parabacteroides merdae 1.01

CC1(C)OC(c2ccco2)CN1C(=O)C(Cl)Cl (stereo not given)
inactive: Akkermansia muciniphila 0.918 | Bacteroides caccae 1 | Bacteroides clarus 0.942 | Bacteroides dorei 1 | Bacteroides stercoris 1.03 | [1] 0.992 | Bacteroides uniformis 1.02 | [2] 1.03 | Clostridium difficile 0.956 | Collinsella aerofaciens 1.02 | Coprococcus comes 1.03 | Escherichia coli ED1a 1.01 | Escherichia coli IAI1 0.994 | Eubacterium rectale 0.803 | [3] 0.934 | Lactobacillus gasseri 1.07 | Lactobacillus paracasei 0.976 | Odoribacter splanchnicus 1.05 | [4] 0.99 | Parabacteroides merdae 0.968

COP(=S)(OC)Oc1ccc(S(C)=O)c(C)c1 (stereo not given)
inactive: Akkermansia muciniphila 0.88 | Bacteroides caccae 1.02 | Bacteroides clarus 1.01 | Bacteroides dorei 1.03 | Bacteroides stercoris 1.16 | [1] 0.962 | Bacteroides uniformis 1.03 | [2] 1.02 | Clostridium difficile 1.01 | Collinsella aerofaciens 1.03 | Coprococcus comes 1.04 | Escherichia coli ED1a 0.975 | Escherichia coli IAI1 1.04 | Eubacterium rectale 1.06 | [3] 1.02 | Lactobacillus gasseri 1.02 | Lactobacillus paracasei 1.01 | Odoribacter splanchnicus 0.979 | [4] 1.03 | Parabacteroides merdae 0.988

CNC(=O)O/N=C/C(C)(C)S(C)(=O)=O
inactive: Akkermansia muciniphila 0.927 | Bacteroides caccae 0.994 | Bacteroides clarus 0.962 | Bacteroides dorei 1.02 | Bacteroides stercoris 0.973 | [1] 1 | Bacteroides uniformis 1.01 | [2] 1.05 | Clostridium difficile 0.966 | Collinsella aerofaciens 1.01 | Coprococcus comes 0.98 | Escherichia coli ED1a 1.03 | Escherichia coli IAI1 1.03 | Eubacterium rectale 0.939 | [3] 0.97 | Lactobacillus gasseri 1.05 | Lactobacillus paracasei 1 | Odoribacter splanchnicus 0.964 | [4] 1.04 | Parabacteroides merdae 0.977

C#CC(C)(C)NC(=O)c1cc(Cl)cc(Cl)c1
inactive: Akkermansia muciniphila 1.06 | Bacteroides caccae 0.964 | Bacteroides clarus 0.949 | Bacteroides dorei 0.956 | Bacteroides stercoris 0.88 | [1] 0.932 | Bacteroides uniformis 0.96 | [2] 0.987 | Clostridium difficile 0.948 | Collinsella aerofaciens 0.936 | Coprococcus comes 1 | Escherichia coli ED1a 0.984 | Escherichia coli IAI1 0.963 | Eubacterium rectale 1.04 | [3] 0.95 | Lactobacillus gasseri 0.91 | Lactobacillus paracasei 1.03 | Odoribacter splanchnicus 1.06 | [4] 1.01 | Parabacteroides merdae 1.01

O=C(NC(=O)c1c(F)cccc1F)Nc1ccc(OC(F)(F)C(F)OC(F)(F)F)c(Cl)c1 (stereo not given)
inactive: Akkermansia muciniphila 0.979 | Bacteroides caccae 0.991 | Bacteroides clarus 1.01 | Bacteroides dorei 1.03 | Bacteroides stercoris 0.982 | [1] 0.974 | Bacteroides uniformis 0.997 | [2] 1 | Clostridium difficile 0.985 | Collinsella aerofaciens 0.971 | Coprococcus comes 1 | Escherichia coli ED1a 1.05 | Escherichia coli IAI1 1 | Eubacterium rectale 0.99 | [3] 0.986 | Lactobacillus gasseri 1.49 | Lactobacillus paracasei 0.958 | Odoribacter splanchnicus 0.983 | [4] 1.02 | Parabacteroides merdae 0.997
